Data: the supplement of paper PMC10849652
The full data set covers some 8,800 targets. This sample favours those with a hit. About 0.5% of all pairs of compound and target were hits. Unmarked numbers belong to inactive results.

Assays:
Experiment in all cases: log2 fold change, soluble protein after heating vs DMSO (PISA); higher = thermal stabilisation; K562 lysate, 10 uM; active = over 0.2 and 3.5 SD of the protein, either way, in both replicates (recomputed)
[1] = compound: CN1CC[C@H](c2c(O)cc(O)c3c(=O)cc(-c4ccccc4Cl)oc23)[C@H](O)C1 [alvocidib]
Outline: (§1)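 K562 pellets were dounce-homogenised in PBS pH 7.4 containing 1 mM MgCl2, and the crude extract, at 1 mg/mL protein, was exposed to 10 μM compound for 30 min. Aliquots were heated for 3 min across 48°C-58°C, pooled, brought to 0.5% NP-40 at 4°C and spun at 21,000xg for 90 min, with the supernatant taken as soluble protein. TMTpro 16plex LC-MS/MS with equalised channel sums quantified that protein. Values are log-two fold changes in thermal stability relative to solvent controls, taken from duplicates.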

[2] = compound: CN1CCc2c(c3ccccc3n2Cc2ccc(C(=O)NO)cc2)C1 [Tubastatin A]
Outline: as §1

[3] = compound: CNC(=O)C1=CC=CC=C1NC2=NC(=NC=C2Cl)NC3=C(C=C(C=C3)N4CCOCC4)OC
Outline: as §1

[4] = compound: CNC(=O)c1ccc(Nc2ncc(C(F)(F)F)c(NCc3nccnc3N(C)S(C)(=O)=O)n2)cc1 [defactinib]
Outline: as §1

[5] = compound: CNc1nc(-c2ccc3c(N)n[nH]c3c2)cc(N2C[C@@H](C(=O)NC3CCCCC3)CC[C@H]2C)n1
Outline: as §1

[6] = compound: COC(=O)N[C@@H](C)CNc1nccc(-c2cn(C(C)C)nc2-c2cc(Cl)cc(NS(C)(=O)=O)c2F)n1 [encorafenib]
Outline: as §1

[7] = compound: COC(=O)[C@H](CCSC)NC(=O)C1=C(C=C(C=C1)NC[C@H](CS)N)C2=CC=CC=C2
Outline: as §1

[8] = compound: COc1cc(Nc2ncc3c(n2)-c2ccc(Cl)cc2C(c2c(F)cccc2OC)=NC3)ccc1C(=O)O [alisertib]
Outline: as §1

[9] = compound: COc1cc2nc(-c3cc(F)ccc3O)nc(N[C@@H]3CNC[C@H]3C(C)(C)O)c2cc1OC
Outline: as §1

[10] = compound: COc1cc2ncnc(Nc3ccc(F)c(Cl)c3)c2cc1OCCCN1CCOCC1 [gefitinib]
Outline: as §1

[11] = compound: CS(=O)(=O)CCNCc1ccc(-c2ccc3ncnc(Nc4ccc(OCc5cccc(F)c5)c(Cl)c4)c3c2)o1 [lapatinib]
Outline: as §1

[12] = compound: CS(=O)(=O)N1CCN(Cc2cc3nc(-c4cccc5[nH]ncc45)nc(N4CCOCC4)c3s2)CC1 [pictilisib]
Outline: as §1

[13] = compound: C[C@@H](Oc1cc(-c2cnn(C3CCNCC3)c2)cnc1N)c1c(Cl)ccc(F)c1Cl [crizotinib]
Outline: as §1

[14] = compound: C[C@H](C1=CC=C(C=C1)C(=O)NC2=C3C=CNC3=NC=C2)N
Outline: as §1

[15] = compound: C[C@H](Nc1ncnc2nc[nH]c12)c1cc2cccc(Cl)c2c(=O)n1-c1ccccc1 [duvelisib]
Outline: as §1

[16] = compound: Cc1cc(Nc2cc(CN3CCOCC3)c3nc(C)c(Cc4ccc(Cl)cc4F)n3n2)n[nH]1 [gandotinib]
Outline: as §1

[17] = compound: Cc1cc(Nc2cc(N3CCN(C)CC3)nc(Sc3ccc(NC(=O)C4CC4)cc3)n2)n[nH]1 [tozasertib]
Outline: as §1

[18] = compound: Cc1ccc(-n2nc(C(C)(C)C)cc2NC(=O)Nc2ccc(OCCN3CCOCC3)c3ccccc23)cc1 [doramapimod]
Outline: as §1

[19] = compound: Cc1ccc(NC(=O)c2ccc(CN3CC[C@H](N(C)C)C3)c(C(F)(F)F)c2)cc1Nc1nccc(-c2cncnc2)n1 [bafetinib]
Outline: as §1

[20] = compound: Cc1cccc(CC(=O)N2CCc3c2ccc(-c2cn(C)c4ncnc(N)c24)c3F)n1
Outline: as §1

UniProt O60825, sequence (O60825 whole entry, looked up): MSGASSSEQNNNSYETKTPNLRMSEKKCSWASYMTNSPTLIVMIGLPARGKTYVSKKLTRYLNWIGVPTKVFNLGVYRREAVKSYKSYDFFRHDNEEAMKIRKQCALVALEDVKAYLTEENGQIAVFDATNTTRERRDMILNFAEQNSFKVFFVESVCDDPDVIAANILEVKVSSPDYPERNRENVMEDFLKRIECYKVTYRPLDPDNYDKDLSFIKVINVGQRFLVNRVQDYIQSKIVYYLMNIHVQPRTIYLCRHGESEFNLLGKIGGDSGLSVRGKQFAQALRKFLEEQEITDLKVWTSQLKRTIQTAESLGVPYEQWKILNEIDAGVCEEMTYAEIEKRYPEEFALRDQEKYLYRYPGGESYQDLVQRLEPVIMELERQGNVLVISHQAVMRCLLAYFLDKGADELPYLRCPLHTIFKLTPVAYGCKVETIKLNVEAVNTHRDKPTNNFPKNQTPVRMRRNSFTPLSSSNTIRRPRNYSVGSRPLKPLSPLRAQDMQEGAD
UniProt Q16512, sequence (Q16512 whole entry, looked up): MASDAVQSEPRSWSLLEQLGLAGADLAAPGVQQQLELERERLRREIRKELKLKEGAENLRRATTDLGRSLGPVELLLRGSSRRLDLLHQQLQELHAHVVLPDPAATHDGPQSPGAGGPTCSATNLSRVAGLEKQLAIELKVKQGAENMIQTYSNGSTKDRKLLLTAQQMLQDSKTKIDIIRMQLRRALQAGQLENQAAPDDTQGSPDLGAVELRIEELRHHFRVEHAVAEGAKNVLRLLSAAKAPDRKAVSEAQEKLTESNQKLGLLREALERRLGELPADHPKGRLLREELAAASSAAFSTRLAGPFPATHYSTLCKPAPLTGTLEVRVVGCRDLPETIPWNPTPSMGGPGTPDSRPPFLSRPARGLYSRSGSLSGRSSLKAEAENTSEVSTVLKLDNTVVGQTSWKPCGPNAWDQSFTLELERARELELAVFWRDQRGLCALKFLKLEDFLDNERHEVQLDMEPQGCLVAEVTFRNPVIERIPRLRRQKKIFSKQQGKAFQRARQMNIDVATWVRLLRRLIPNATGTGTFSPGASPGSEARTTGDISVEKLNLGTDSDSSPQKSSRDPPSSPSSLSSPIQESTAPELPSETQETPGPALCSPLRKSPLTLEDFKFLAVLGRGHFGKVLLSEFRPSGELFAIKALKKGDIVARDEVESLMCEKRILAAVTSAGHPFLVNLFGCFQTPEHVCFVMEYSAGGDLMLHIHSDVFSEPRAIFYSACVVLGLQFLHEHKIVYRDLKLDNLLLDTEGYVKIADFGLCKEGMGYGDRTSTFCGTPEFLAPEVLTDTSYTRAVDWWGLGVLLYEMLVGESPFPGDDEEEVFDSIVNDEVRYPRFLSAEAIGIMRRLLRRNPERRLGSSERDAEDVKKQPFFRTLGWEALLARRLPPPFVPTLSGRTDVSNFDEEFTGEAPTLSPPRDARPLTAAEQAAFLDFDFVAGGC
UniProt Q9BTU6, sequence (Q9BTU6 whole entry, looked up): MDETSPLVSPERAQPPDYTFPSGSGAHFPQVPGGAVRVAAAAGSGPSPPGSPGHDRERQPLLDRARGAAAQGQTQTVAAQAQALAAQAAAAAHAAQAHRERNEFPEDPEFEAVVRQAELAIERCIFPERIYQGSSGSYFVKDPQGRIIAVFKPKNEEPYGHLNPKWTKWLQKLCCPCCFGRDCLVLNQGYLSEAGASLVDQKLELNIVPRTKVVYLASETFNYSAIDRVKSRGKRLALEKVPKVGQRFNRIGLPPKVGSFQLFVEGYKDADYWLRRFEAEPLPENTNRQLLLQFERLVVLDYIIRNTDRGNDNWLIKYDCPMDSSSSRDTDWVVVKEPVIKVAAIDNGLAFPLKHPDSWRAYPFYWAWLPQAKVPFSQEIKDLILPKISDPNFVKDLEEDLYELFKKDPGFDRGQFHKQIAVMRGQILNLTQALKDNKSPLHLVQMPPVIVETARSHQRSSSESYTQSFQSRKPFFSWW
UniProt Q15054, sequence (Q15054 whole entry, looked up): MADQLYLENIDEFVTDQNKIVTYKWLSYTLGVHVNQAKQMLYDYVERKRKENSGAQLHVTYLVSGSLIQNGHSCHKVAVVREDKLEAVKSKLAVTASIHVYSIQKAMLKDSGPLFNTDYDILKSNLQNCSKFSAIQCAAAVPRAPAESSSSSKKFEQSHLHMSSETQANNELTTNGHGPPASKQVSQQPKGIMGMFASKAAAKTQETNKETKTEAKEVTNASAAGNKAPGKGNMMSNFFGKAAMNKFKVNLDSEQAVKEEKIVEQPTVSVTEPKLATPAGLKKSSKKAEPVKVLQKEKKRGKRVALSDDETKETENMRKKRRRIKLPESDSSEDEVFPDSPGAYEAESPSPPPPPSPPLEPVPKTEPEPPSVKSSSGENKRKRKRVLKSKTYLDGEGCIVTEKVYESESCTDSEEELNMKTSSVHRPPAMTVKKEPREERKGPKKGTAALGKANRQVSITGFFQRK
UniProt Q8NA72, sequence (Q8NA72 whole entry, looked up): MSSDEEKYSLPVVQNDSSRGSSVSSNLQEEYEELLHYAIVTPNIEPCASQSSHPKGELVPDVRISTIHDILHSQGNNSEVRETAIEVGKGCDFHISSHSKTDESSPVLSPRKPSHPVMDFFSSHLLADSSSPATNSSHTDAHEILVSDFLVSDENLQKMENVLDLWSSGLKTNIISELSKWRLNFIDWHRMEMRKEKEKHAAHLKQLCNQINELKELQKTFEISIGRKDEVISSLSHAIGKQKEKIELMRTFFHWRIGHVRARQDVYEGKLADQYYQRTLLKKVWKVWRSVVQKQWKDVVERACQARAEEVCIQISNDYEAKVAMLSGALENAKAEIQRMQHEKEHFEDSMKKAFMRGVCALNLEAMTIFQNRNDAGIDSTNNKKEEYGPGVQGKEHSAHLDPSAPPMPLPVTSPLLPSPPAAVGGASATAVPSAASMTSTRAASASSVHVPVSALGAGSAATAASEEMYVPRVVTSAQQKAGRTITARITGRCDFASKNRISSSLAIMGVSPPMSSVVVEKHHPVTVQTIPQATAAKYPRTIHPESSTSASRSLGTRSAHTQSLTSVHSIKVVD
UniProt Q05655, sequence (Q05655 whole entry, looked up): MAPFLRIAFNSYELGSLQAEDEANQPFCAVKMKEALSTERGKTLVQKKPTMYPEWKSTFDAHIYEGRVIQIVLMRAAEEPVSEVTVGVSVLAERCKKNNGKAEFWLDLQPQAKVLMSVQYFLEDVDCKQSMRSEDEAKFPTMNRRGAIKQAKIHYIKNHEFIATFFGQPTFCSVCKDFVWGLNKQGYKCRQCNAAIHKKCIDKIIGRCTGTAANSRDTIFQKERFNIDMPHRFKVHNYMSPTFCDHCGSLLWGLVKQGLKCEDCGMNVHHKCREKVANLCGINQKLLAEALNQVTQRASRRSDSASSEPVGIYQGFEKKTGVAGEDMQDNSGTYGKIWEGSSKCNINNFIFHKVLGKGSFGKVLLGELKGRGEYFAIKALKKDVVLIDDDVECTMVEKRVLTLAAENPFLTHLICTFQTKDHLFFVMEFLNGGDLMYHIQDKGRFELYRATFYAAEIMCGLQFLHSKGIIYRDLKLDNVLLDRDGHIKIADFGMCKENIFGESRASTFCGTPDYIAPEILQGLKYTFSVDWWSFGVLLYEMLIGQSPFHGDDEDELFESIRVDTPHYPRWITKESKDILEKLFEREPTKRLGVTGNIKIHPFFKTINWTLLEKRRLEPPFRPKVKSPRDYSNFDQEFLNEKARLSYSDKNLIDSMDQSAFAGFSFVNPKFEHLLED
UniProt Q8NAV1, sequence (Q8NAV1 whole entry, looked up): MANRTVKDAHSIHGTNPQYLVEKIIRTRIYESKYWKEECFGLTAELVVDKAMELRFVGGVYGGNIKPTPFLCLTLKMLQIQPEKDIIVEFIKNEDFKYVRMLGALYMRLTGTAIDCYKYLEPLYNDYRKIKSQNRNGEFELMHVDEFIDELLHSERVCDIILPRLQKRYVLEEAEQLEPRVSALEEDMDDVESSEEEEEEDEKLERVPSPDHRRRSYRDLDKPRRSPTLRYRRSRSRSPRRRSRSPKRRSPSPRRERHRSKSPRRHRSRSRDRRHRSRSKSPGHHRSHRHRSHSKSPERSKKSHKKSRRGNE
UniProt P29350, sequence (P29350 whole entry, looked up): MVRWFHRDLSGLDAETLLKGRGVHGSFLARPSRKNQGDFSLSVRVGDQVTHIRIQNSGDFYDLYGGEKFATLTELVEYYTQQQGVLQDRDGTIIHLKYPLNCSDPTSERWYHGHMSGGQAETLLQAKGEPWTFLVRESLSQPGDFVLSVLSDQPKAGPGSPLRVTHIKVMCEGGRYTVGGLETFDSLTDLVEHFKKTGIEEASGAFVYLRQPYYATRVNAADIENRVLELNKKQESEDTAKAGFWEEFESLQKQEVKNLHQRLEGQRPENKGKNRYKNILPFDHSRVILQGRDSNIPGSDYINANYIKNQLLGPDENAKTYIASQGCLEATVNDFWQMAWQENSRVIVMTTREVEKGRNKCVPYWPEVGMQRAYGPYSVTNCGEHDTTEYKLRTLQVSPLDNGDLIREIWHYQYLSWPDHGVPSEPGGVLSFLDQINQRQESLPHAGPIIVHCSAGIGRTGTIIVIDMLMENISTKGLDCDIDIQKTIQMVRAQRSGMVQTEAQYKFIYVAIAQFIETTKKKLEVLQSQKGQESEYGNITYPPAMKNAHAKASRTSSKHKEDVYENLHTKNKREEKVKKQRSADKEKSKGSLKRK

Target	log2 fold change [1]	log2 fold change [2]	log2 fold change [3]	log2 fold change [4]	log2 fold change [5]	log2 fold change [6]	log2 fold change [7]	log2 fold change [8]	log2 fold change [9]	log2 fold change [10]	log2 fold change [11]	log2 fold change [12]	log2 fold change [13]	log2 fold change [14]	log2 fold change [15]	log2 fold change [16]	log2 fold change [17]	log2 fold change [18]	log2 fold change [19]	log2 fold change [20]
PRKCD (UniProt Q05655)	-0.082	0.036	-0.012	-0.032	-0.003	-0.009	0.056	-0.031	0.235 (active)	0.002	-0.143	0.003	-0.011	-0.135	0.024	0.009	0.015	0.005	-0.069	0.007
PRPF38A (UniProt Q8NAV1)	-0.178	-0.068	-0.147	0.013	-0.004	0.115	-0.009	-0.044	0.013	-0.017	-0.001	0.039	-0.248	-0.399 (active)	0.03	0.024	-0.034	0.012	-0.055	0.121
POLD3 (UniProt Q15054)	0.041	-0.032	0.099	-0.033	-0.03	0.021	0.048	-0.025	0.007	-0.018	0.03	-0.046	-0.056	0.022	-0.033	-0.079	0.021	0.001	-0.031	-0.038
PKN1 isoform 2 (UniProt Q16512)	-0.036	-0.056	-0.001	-0.079	-0.003	0.075	0.116	-0.009	-0.1	-0.005	0.038	-0.005	-0.032	0.095	-0.014	-0.233	-0.005	0.108	-0.069	0.04
PTPN6 isoform 4 (UniProt P29350)	-0.12	-0.185	0.037	-0.015	-0.008	0.028	0.261	-0.218	-0.034	0.045	-0.227	-0.058	0.02	-0.038	-0.013	-0.28	0	0.015	-0.278	0.135
POC5 (UniProt Q8NA72)	-0.048	-0.046	0.054	0.154	0.06	0	-0.048	-0.018	-0.009	0.042	-0.133	-0.12	0.02	0.022	-0.041	0.107	-0.086	-0.023	0.051	0.031
PFKFB2 (UniProt O60825)	0.017	-0.045	0.03	-0.02	-0.035	0.015	-0.124	0.014	0.006	0.014	0.006	0.001	0.017	-0.016	-0.015	-0.035	0.038	-0.018	-0.07	0.01
PI4K2A (UniProt Q9BTU6)	-0.006	-0.037	0.021	-0.023	0.012	0.022	-0.092	-0.008	-0.056	0.021	-0.02	-0.036	0.003	-0.006	0.054	-0.03	-0.025	-0.008	0.008	0.014
